# Only some compounds are listed: those with a hit (about 4.7% of all), similar ones and a draw of the others.
# ADAM17 inh: ADAM17 inhibition, QFRET primary screen. P78536. recombinant ADAM17, EDANS/DABCYL FRET peptide cleavage. inhibition, % at 6.95 µM. 370,000 tested, 0.83% active;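 active = inhibition above the mean of compounds lying between control limits plus 3 SD, set per campaign, cut at about 8.5% in these data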;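 also: 0% = DMSO-only wells as the low control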
# DSG3 Ab inh: blocks pemphigus antibody binding to human desmoglein-3. DSG3-coupled beads, scFv-anti-DSG3-GFP binding, flow cytometry; stronger effect = lower value. binding (percent of control), % at 10 µM. 310,000 tested, 0.48% active. AID 588358. P32926;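 active = binding more than 3 SD below its plate's average and above zero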;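 also: hits lower antibody fragment binding to DSG3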
# rCAG RNA binder: r(CAG) repeat RNA binding. inhibition, % at 3 µM. TO-PRO-1 dye displacement fluorescence. 370,000 tested, 1.3% active;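 active = inhibition above the plate cutoff, the mean of all test compounds on that plate plus 3 SD, cut at about 35% in these data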;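 also: 0% = DMSO alone and 100% = 100 µM mitoxantrone as full dye displacement; higher means more dye released from RNA so lower well fluorescence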
# MPTP inh: permeability transition pore inhibition | isolated mouse mitochondria, Ca2+ swelling absorbance, 30 min | inhibition, % at 10 µM | 360,000 tested, 1.4% active | AID 602449;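 active = inhibition of 50% or more, scaled per plate between neutral and stimulator controls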;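 also: 0% = DMSO wells given calcium and 100% = 1 mM EGTA wells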
# ADAM10 inh: inhibitors of human ADAM10 | recombinant ADAM10, EDANS/DABCYL FRET peptide cleavage, 3 h | inhibition, % at 7 µM | AID 720582 | 370,000 tested, 0.62% active | O14672;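 active = inhibition above a per-campaign cutoff equal to the mean of compounds falling between control-based bounds plus 3 SD, cut at about 20% in these data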;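 also: 0% = DMSO wells while the 100% control is not disclosed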
# KLK7 zymogen act: activators of human kallikrein-7 zymogen; P49862; purified proKLK7, EDANS-DABCYL substrate fluorescence; 100% is mature enzyme control, 0% vehicle; activation, % at 7 µM; 370,000 tested, 0.9% active;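 active = activation above the mean of all tested compounds plus 3 SD, computed per campaign excluding outliers beyond control limits, cut at about 13% in these data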
# KLK7 act conf: confirmation of human kallikrein-7 zymogen activators. AID 686949. shares compounds with KLK7 zymogen act. purified proKLK7, EDANS-DABCYL substrate fluorescence; scaled: vehicle 0, mature enzyme 100. 3,200 tested, 68% active. activation, % at 7 µM;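 active = activation, as change over the incubation, above the mean of all tested compounds plus 3 SD, cut at about 13% in these data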
# EDANS-DABCYL int: optically interferes with EDANS-DABCYL signal, flagging KLK7 hits. 3,200 tested, 80% active. activation, % at 7 µM. EDANS-DABCYL substrate fluorescence interference, no enzyme, 4 h; solvent 0%, active enzyme control 100%. shares compounds with KLK7 zymogen act;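 active = activation above the all-compound mean plus 3 SD, ignoring values outside control-based bounds, cut at about 4.8% in these data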;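 also: value is the 4 h activation minus the activation read at time zero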
# Starred values were filed as active, the others as inactive; i = inactive; . = no result given.
SMILES,ADAM17 inh,DSG3 Ab inh,rCAG RNA binder,MPTP inh,ADAM10 inh,KLK7 zymogen act,KLK7 act conf,EDANS-DABCYL int
CCOc1nc(-c2ccccc2)c2cc(C)ccc2n1,-116.2,92.2,-2.0,-1.8,-405.5,-4.3,.,.
CCc1ccc(S(=O)(=O)NCc2csc(-c3ccccc3)n2)s1,3.0,106.1,1.2,-4.4,12.4,1.0,.,.
COCCOC(=O)c1c(N)n(CCCN2CCOCC2)c2nc3ccccc3nc12,i,.,-7.1,-0.9,i,46.0*,75.4*,79.2*
CCc1cc2c(=O)nc3n(c2s1)Cc1ccccc1/C3=C(/O)c1ccccc1Cl,-7.5,92.6,4.5,1.5,-11.5,13.5*,16.1*,23.4*
O=C(NCc1ccccc1)N1CCC(c2nc3ccc(Cl)cc3[nH]2)CC1,0.7,.,3.4,.,3.7,0.4,.,.
CCC1CCCCN1Cc1c(O)ccc2c(=O)c(-c3ccccc3)coc12 (centres undefined),-266.1,104.8,1.8,-2.6,i,37.8*,54.7*,32.7*
c1ccc2c(c1)ncc1cccn12,i,112.1,-0.3,-0.6,i,-59.2,.,.
O=C(O)c1ccc(N=Nc2c(O)[nH]c3ccc(Br)cc23)cc1,-2.3,108.8,2.4,-1.7,10.4,0.2,.,.
CC1CCN(C(=O)c2cc3c(=O)n4ccccc4nc3s2)CC1,i,104.4,-2.7,-0.9,i,23.3*,23.1*,25.9*
COC(=O)CC(=O)CSc1nc(C)cc(C)c1C#N,-14.6,91.2,0.7,-0.4,-56.2,20.4*,93.0*,91.3*
O=C1c2ccccc2NC(c2cccs2)N1NS(=O)(=O)c1ccccc1 (centres undefined),-160.3,98.7,-1.9,-0.1,-422.2,35.6*,5.1,4.5*
COC(=O)[C@]12C[C@H](CC(=O)NCC3CCCCC3)C(=O)N(CCC3=CCCCC3)C1=C[C@H](COCc1ccccc1)O[C@@H]2C,-2.6,.,6.7,.,-1.9,0.2,.,.
CCCCC1(C)Nc2ccccc2-c2nc3ccccc3n21 (centres undefined),i,102.7,3.4,0.3,i,62.5*,-11.0,-12.3
CN(C)/C=C1/OC(=O)C(C#N)=C1c1ccc(Cl)cc1,-25.5,101.8,6.0,0.5,-40.8,2.2,.,.
Cc1ccc2nc(NCCO)nc(-c3ccccc3)c2c1,-196.0,107.3,-6.0,4.2,i,19.1*,-0.3,-4.1
CCCOC(=O)c1ccc(Oc2coc3c(CN(CC)CC)c(O)ccc3c2=O)cc1,i,97.3,1.8,-0.2,i,59.7*,-64.7,47.6*
CCOC(=O)C1CCCN(C(=O)c2cc3ccc(OC)cc3[nH]2)C1 (centres undefined),-1.8,95.9,-8.0,-0.5,-6.2,-0.4,.,.
O=C(N[C@H](C(=O)N1CCC[C@H]1C(=O)NCCc1ccccc1Cl)c1ccccc1)c1ccc(Cl)cc1Cl,1.7,.,2.5,.,0.4,1.6,.,.
CC1CCCCN1Cc1c(O)ccc2c(=O)c(-c3ccccc3)coc12 (centres undefined),-426.4,104.0,7.5,-1.0,i,33.6*,70.5*,69.1*
CCOC(=O)c1cc2c(=O)n3cccc(C)c3nc2n(Cc2ccco2)c1=NC(=O)c1ccccc1,i,86.2,29.7,-0.6,i,24.3*,36.6*,36.1*
COc1ccccc1Cc1c(-c2ccccc2)nc2cc(C)c(Br)c(C)n12,-4.4,.,7.3,3.1,-7.8,-0.6,.,.

# Assay outcomes: PubChem, several laboratories
